From PubChem BioAssay AID2315 (National Center for Advancing Translational Sciences (NCATS), 2010)
Hit rate of the full screen: of about 290,000 compounds, about 27,000 (9.3%) were called active. Cut-off read from the data, not from the text of the source: active = inhibition mostly above about 28% (no sharp cut-off); inactive = mostly below about 43%. The list comes from a sample in which actives are over-represented; it also holds similar structures and randomly drawn compounds.

Experiment: A qHTS for Small Molecule Inhibitors of Shiga Toxin; note: 0% is about no effect
Settings: Vero cells, Shiga toxin protein synthesis inhibition reporter; at 38.7 µM, active compounds read high

SMILES	inhibition
Cc1ccc(NC(=O)c2cccnc2C(=O)Nc2ccc(C)cc2)cc1	20.9% (inactive)
COc1ccc(CCNC(=O)C(=O)NCC2OCCN2S(=O)(=O)c2ccc(OC)c(C)c2)cc1 (centres undefined)	2.43% (inactive)
O=C(c1ccc2ccccc2n1)N1CCN(c2ccccc2Cl)CC1	62.1% (active)
Cc1ccc(Cl)cc1NC(=O)C1CCCN(c2cnccn2)C1 (centres undefined)	-10.6% (inactive)
COc1cc(/C=N\NC(=O)C2C(=O)NCC2c2ccccc2)cc(OC)c1O (centres undefined)	-11.2% (inactive)
Cc1ccc(NC2CCCN(C(=O)CCC3(C)CC3)C2)cc1C (centres undefined)	-22.1% (inactive)
Cc1ccc(C(=O)NCCNS(=O)(=O)c2ccccc2)cc1	1.8% (inactive)
COCc1ccc(C(=O)NC2CC(C)(C)Cc3c2cnn3-c2ccc(C)cc2)o1 (centres undefined)	21.9% (inactive)
COc1ccc(-c2csc(NC(=O)c3ccc(N4C(=O)CCC4=O)cc3)n2)cc1OC	-16.4% (inactive)
O=C(CSc1nc2ccccc2[nH]1)N/N=C/C=C\c1ccccc1[N+](=O)[O-]	30.8% (inactive)
O=C(Nc1ccc(S(=O)(=O)N2CCCC2)cc1Cl)C1=COCCO1	-24.5% (inactive)
COc1cc(NC(=O)CN2C(=O)NC(C)(c3ccc(OC(F)F)cc3)C2=O)cc(OC)c1OC (centres undefined)	-3.05% (inactive)
COc1ccc2nc(SCc3ccccc3)nc(C)c2c1	70.1% (active)
Cc1ccc(OCC(=O)Nc2ccc(NC(=O)c3cccs3)cc2)c(C)c1	25.9% (inactive)
CC(NC(=O)c1cc(-c2ccccc2)on1)c1ccccc1 (centres undefined)	0.984% (inactive)
COc1cccc(OCc2nnc3n2N=C(c2ccccc2)C(CC(=O)O)S3)c1 (centres undefined)	-9.17% (inactive)
O=C(CCN1C(=O)c2ccccc2C1=O)NCCCn1ccnc1	-4.06% (inactive)
COc1cccc(C(=O)OCc2cc(=O)oc3c(C)c(C)ccc23)c1OC	4.14% (inactive)
COc1cc2c(cc1OC)C(C(=O)Nc1cc(C)c(OC)c(C)c1)CC(=O)N2 (centres undefined)	7.56% (inactive)
Cc1ccccc1NC(=O)NNC(=O)OC(C)(C)C	-3.29% (inactive)
COc1cccc(NC(=O)Nc2nnc(N3CCCCC3C)s2)c1 (centres undefined)	53.2% (active)
O=C(c1ccc(CSc2ccccc2)cc1)N1CCCCCC1	17.6% (active)

SMILES	inhibition
COc1ccc(/C=N/Nc2ncnc3sc4c(c23)CCCC4)cc1O	79.2% (active)
CC(=O)Nc1ccn(Cc2c(F)cccc2Cl)n1	64.3% (active)
CC(=O)NCCc1nc2cc(NC(=O)c3ccccc3)ccc2n1C	38.3% (inactive)
CCCCC(=O)NCc1ccc(F)cc1	21.3% (inactive)
COc1ccccc1C(=O)OCC(=O)NCCNC(=O)COC(=O)c1ccccc1OC	-3.42% (inactive)
CC(C)N1CCc2c(sc(NC(=O)Cc3ccccc3)c2C#N)C1	2.11% (inactive)
COc1ccc(OC)c(C(C)NC(=S)Nc2ccc(S(=O)(=O)Nc3ncccn3)cc2)c1 (centres undefined)	-14% (inactive)
COC(=O)c1cn(CC(=O)NCc2cccs2)c2ccccc12	64.8% (active)
CNC(=O)[C@]1(C(F)(F)F)C[C@H](CCc2ccccc2)CCCO1	32.4% (inactive)
Cc1ccc(S(=O)(=O)N(CCCN(C)C)Cc2ccc3c(c2)OCO3)cc1	9.86% (inactive)
COc1ccc(S(=O)(=O)N2CCC(C(=O)N3CCCC3)CC2)cc1C	-7.97% (inactive)
C=CCSc1nsc(NC(=O)Nc2cccc(C(C)=O)c2)n1	22.6% (inactive)
O=C(CCN1C(=O)c2ccncc2C1=O)Nc1ccc2c(c1)OCCO2	13.6% (inactive)
O=C(Nc1ccc(C(=O)O)c(O)c1)c1ccccc1	2.52% (inactive)
Cc1cc(C)cc(C(=O)NC(CC(N)=O)c2ccc(N3CCC(N4CCCCC4)CC3)c([N+](=O)[O-])c2)c1 (centres undefined)	-3.41% (inactive)
O=C(c1c(F)cccc1Cl)N1CCN(c2ccccn2)CC1	-18.5% (inactive)
COc1cc2ccccc2cc1C(=O)Nc1ccc(NC(=O)c2cccs2)cc1	15.8% (inactive)
CCOc1cccc(/C=C/c2ccc3ccccc3n2)c1OC(C)=O	50.8% (inactive)
CC(C)[C@H](NC(=O)N1CCn2c1nc1ccccc12)C(=O)NCc1ccc2c(c1)OCO2	10.7% (inactive)
Cc1ccc(NC(=S)NC(=O)/C=C/c2ccc(Cl)cc2)cc1	13% (inactive)
COC(=O)c1ccccc1NC(=O)CSc1nc2c(c(=O)[nH]1)CCC2	-2.68% (inactive)
CCOc1ccc(C(=O)Nc2nccs2)cc1[N+](=O)[O-]	69.4% (active)

SMILES	inhibition
COc1ccccc1C(=O)N(Cc1ccc(C)o1)C1CCS(=O)(=O)C1 (centres undefined)	-7.17% (inactive)
S=c1[nH]nc(-c2cc(-c3ccccc3)n[nH]2)n1/N=C/c1c2ccccc2cc2ccccc12	-4.79% (inactive)
Cc1ccc(NC(=O)c2cccs2)cc1S(=O)(=O)N(C)C	30% (inactive)
C/C(=N\NC(=S)Nc1ccc(C)cc1)c1cc2ccccc2o1	30.5% (inactive)
S=C(NNC(=S)NC1CC2C=CC1C2)NC1CC2C=CC1C2 (centres undefined)	18.6% (inactive)
Cc1nn(C)cc1/C=N/NC(=O)c1sc2ccccc2c1Cl	25% (inactive)
O=C(Nc1ccc(NC(=O)c2cccs2)cc1)c1ccc2ccccc2c1	24.5% (inactive)
COc1cccc(-c2cccc(NC(=O)C3CCN(C4CCC4)CC3)c2)c1	-10.9% (inactive)
COC(=O)c1cc(S(=O)(=O)NCC2CCN(Cc3ccc(Cl)cc3)CC2)cn1C	-0.168% (inactive)
O=C(NCCc1ccc(Cl)cc1)C1CCCN1C(=O)NCc1ccccc1 (centres undefined)	2.06% (inactive)
COc1cccc(NC(=O)[C@H](Cc2c[nH]c3ccccc23)NC(=O)[C@@H]2Cc3ccccc3CN2)c1	9.71% (inactive)
CCN(CC)c1ccc(/C=N/Nc2nc(C)cc(C)n2)c(O)c1	28.1% (active)
COc1ccc(NC(=O)CC2COc3ccccc3O2)c(OC)c1 (centres undefined)	25% (inactive)
N=c1oc2ccccc2cc1C(=O)N/N=C/c1ccccc1	76.3% (active)
CCN(CC(=O)NCc1ccco1)S(=O)(=O)c1ccc(F)cc1	-12.2% (inactive)
Cc1cccc(N2C(=O)CC(SC(N)=Nc3ccccc3)C2=O)c1 (centres undefined)	-8.18% (inactive)
Nc1ccc(-c2nnc(-c3ccccc3)o2)cc1	71.6% (active)
CCCCCc1ccc(-c2ccc(OCC)cc2)nc1	43.4% (active)
O=C(NCCCN1CCCC1=O)C(=O)NCC1OCCN1S(=O)(=O)c1ccc(Br)cc1 (centres undefined)	22.9% (inactive)
CCCCN1C(=O)/C(=C2/Sc3ccc(Cl)cc3N2CC)SC1=S	1.9% (inactive)
